High-throughput results (PubChem)
Most compounds without a hit are left out; they make up all but 3.3% or so of the library.
OTUD3 block = inhibitors of human OTUD3 deubiquitinase | OTU domain-containing protein 3 (Homo sapiens), Q5T2D3 | purified OTUD3, Ub-rhodamine fluorescence, 2 h | inhibition, % at 25 µM | hit rate 0.7% among 47,000 | AID 1645858, 2021
Target sequence (Q5T2D3 whole entry, looked up, the tested form may be a part): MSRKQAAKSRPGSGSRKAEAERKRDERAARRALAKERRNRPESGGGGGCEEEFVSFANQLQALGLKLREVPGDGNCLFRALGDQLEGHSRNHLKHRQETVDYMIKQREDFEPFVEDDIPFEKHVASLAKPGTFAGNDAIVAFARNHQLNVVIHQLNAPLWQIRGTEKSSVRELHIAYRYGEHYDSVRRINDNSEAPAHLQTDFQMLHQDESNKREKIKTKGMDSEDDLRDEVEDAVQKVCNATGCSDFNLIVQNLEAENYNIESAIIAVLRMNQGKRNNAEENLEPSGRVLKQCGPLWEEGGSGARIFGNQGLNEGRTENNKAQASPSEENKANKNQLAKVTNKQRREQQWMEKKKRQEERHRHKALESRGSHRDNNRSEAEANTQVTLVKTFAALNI
USP28 inh = inhibitors of human USP28 deubiquitinase; Ubiquitin carboxyl-terminal hydrolase 28 (Homo sapiens), Q96RU2; purified USP28, Ub-rhodamine cleavage fluorescence, 30 min; inhibition, % at 25 µM; hit rate 3% among 47,000; AID 1645857, 2021
Hits are given with their value. Rule as the data show it: active = inhibition above about 30%; inactive = the rest.

For CCc1ccc(NC(=O)c2sc3ncnc(N4CCN(C)CC4)c3c2C)cc1 the results were OTUD3 block inactive and USP28 inh 35.
Screening CCOC(=O)C1=C(c2ccccc2)Nc2nc3ccccc3n2C1c1ccncc1 (configuration not stated) returned OTUD3 block inactive and USP28 inh inactive.
`CS(=O)(=O)N1CCc2ccc(C(=O)Nc3ccc(F)cc3)cc21` gave OTUD3 block inactive and USP28 inh inactive.
O=c1c(S(=O)(=O)N2CCCCCC2)cccn1Cc1ccccc1 was read as OTUD3 block inactive and USP28 inh inactive.
Screening O=C(Nc1ccccc1F)c1nc(-c2cn(-c3ccc(F)cc3)nn2)no1 returned OTUD3 block inactive and USP28 inh inactive.
Screening O=C(C1CCCN(S(=O)(=O)N2CCCCCC2)C1)N1CCN(c2ccccc2)CC1 (configuration not stated) returned OTUD3 block inactive and USP28 inh 54.
Screening Cc1ccc2c(c1)cc(C(=O)NCC1CCCO1)n2C (configuration not stated) returned OTUD3 block inactive and USP28 inh inactive.
For COCCN1C(=O)N(c2ccccc2)C(=O)C1CC(=O)Nc1cccc(F)c1 (configuration not stated) the results were OTUD3 block inactive and USP28 inh inactive.
Screening CCCCC/C=C/C=C/C(=O)OC1C(O)CC(c2ccc3c(c2O)C(=O)c2c(O)cc4cc(C)cc(O)c4c2C3=O)OC1C (configuration not stated) returned OTUD3 block inactive and USP28 inh 36.
For CC1=C[C@H]2[C@H](C(C)C)CC[C@@](C)(O)[C@H]2CC1=O the results were OTUD3 block inactive and USP28 inh inactive.
`CC(C)c1ccc(C2c3[nH]c4ccccc4c3C[C@H]3C(=O)N(c4ccccc4C(=O)NCc4ccccc4)C(=O)N23)cc1` (some centres not stated) gave OTUD3 block inactive and USP28 inh inactive.
Screening CC1=C(C(=O)N2CCCCC2)C(c2cccc(Cl)c2)n2ncnc2N1 (configuration not stated) returned OTUD3 block inactive and USP28 inh inactive.
For Cn1cccc1-c1cc2n(n1)CCCN2C(=O)CCC(=O)NC1CCCC1 the results were OTUD3 block inactive and USP28 inh inactive.
`O=c1c2c(ccn1Cc1cc(F)ccc1F)ccn2Cc1cccnc1` gave OTUD3 block inactive and USP28 inh 68.
For NS(=O)(=O)c1cccc(NC(=O)COc2ccc3c(c2)CCC3)c1 the results were OTUD3 block inactive and USP28 inh inactive.
COCc1cc(C)nc2sc(-c3ccon3)c(NC(=O)c3ccccc3)c12 was read as OTUD3 block inactive and USP28 inh inactive.
For CCN(CC)C(=O)CN1CCCC(c2ncncc2-c2cc(C)no2)C1 (configuration not stated) the results were OTUD3 block 30.2 and USP28 inh inactive.
COc1ccc(NS(=O)(=O)c2ccc3oc(SCC(=O)N(C)C4CCS(=O)(=O)C4)nc3c2)cc1 (configuration not stated) was read as OTUD3 block inactive.
CCc1nnc2n1CC(c1ccc(NC(=O)c3sc(C)nc3C)cc1)CC2 (configuration not stated) was read as OTUD3 block inactive and USP28 inh inactive.
For O=C(C1CCCN(S(=O)(=O)N2CCC3(CC2)OCCO3)C1)N1CCc2ccccc21 (configuration not stated) the results were OTUD3 block inactive and USP28 inh inactive.
COc1ccccc1NS(=O)(=O)c1ccc2oc(SCC(=O)c3ccccc3)nc2c1 was read as OTUD3 block inactive and USP28 inh 64.
COc1ccc(Cl)cc1-n1nnc(C(=O)N2CCc3ccccc3C2)c1C was read as OTUD3 block inactive and USP28 inh 32.6.
For C=Cc1ccc(Cn2cccc(S(=O)(=O)N3CCCC3)c2=O)cc1 the results were OTUD3 block inactive and USP28 inh 49.
`Cc1cc(C)n2nc(CNc3cccc(Cl)c3)nc2n1` gave OTUD3 block inactive and USP28 inh 73.
Screening Cc1nc2ccc(C(=O)N3[C@H](Cc4cccc(F)c4)C[C@@H]4NC(=O)CCCC[C@H]43)cc2[nH]1 returned OTUD3 block inactive and USP28 inh inactive.
For N#Cc1ccccc1OCc1csc(-c2ccc(F)cc2)n1 the results were OTUD3 block inactive and USP28 inh inactive.
Cc1scc2nc(C(=O)N3CCCC3)nc(N3CCOCC3)c12 was read as OTUD3 block inactive and USP28 inh inactive.
Screening Cc1cc(C)nc(N(C(=O)C2CC2)c2cc(C(F)(F)F)ccc2Cl)n1 returned OTUD3 block inactive and USP28 inh inactive.
For Cc1sc(NC(=O)CN2CCCC2)nc1-c1ccc2c(c1)CCN2S(=O)(=O)c1ccccc1 the results were OTUD3 block inactive and USP28 inh inactive.
For Cc1nc2nc(CN(C(=O)C(C)C)c3ccccc3)nn2c(C)c1Cl the results were OTUD3 block inactive and USP28 inh inactive.
Screening CN1[C@@H](CCC(=O)N2CCOCC2)CNC(=O)[C@@H]2[C@H]1CCN2Cc1cccc(Cl)c1 returned OTUD3 block inactive and USP28 inh inactive.
For Cc1cc(NC(=O)CSc2nnc(COc3ccc(Cl)cc3)o2)no1 the results were OTUD3 block inactive and USP28 inh inactive.
`COc1cc(NC(=O)CSc2cc(N3CCCCC3)ncn2)cc(OC)c1` gave OTUD3 block inactive and USP28 inh inactive.
For O=C(c1ccc(OCC2CCN(C(=O)c3ccccc3)CC2)cc1)N1CCOCC1 the results were OTUD3 block inactive and USP28 inh inactive.
`Cc1cc(C)cc(C(=O)N2CCC(Oc3ccc(C(=O)N(C)C)cn3)CC2)c1` gave OTUD3 block inactive and USP28 inh 44.
Screening Cc1ccc(OCC(=O)Nc2cc(NC(=O)c3ccco3)ccc2C)cc1C returned OTUD3 block inactive and USP28 inh 45.
Cc1ccccc1Cn1ccc2ccn(Cc3cccnc3)c2c1=O was read as OTUD3 block inactive and USP28 inh 60.
Screening Cc1ccc(S(=O)(=O)N2CCC(C(=O)Nc3nnc(C)o3)CC2)cc1 returned OTUD3 block inactive and USP28 inh inactive.
Screening COc1ccccc1C(=O)NC1=C(C(=O)c2ccccc2)N(Cc2ccccc2)S(=O)(=O)c2ccccc21 returned OTUD3 block inactive and USP28 inh inactive.
Screening COC(=O)C1(Cc2ccc(O)cc2)OC(=O)C(O)=C1c1ccc(O)cc1 (configuration not stated) returned OTUD3 block 78 and USP28 inh 78.
For Cc1ccc(Cl)cc1N1CCN(C(=O)CN2Cc3ccccc3C2=O)CC1 the results were OTUD3 block inactive and USP28 inh 47.
Cc1ccc(Cn2nnc(-c3noc(-c4ccc[nH]4)n3)c2C)cc1 was read as OTUD3 block inactive and USP28 inh 62.3.
Cc1ccc(C(=O)Nc2ccccc2C(=O)O)cc1NC(=O)Cc1ccccc1 was read as OTUD3 block inactive and USP28 inh inactive.
`COc1ccc(-c2ocnc2C(=O)NCc2cccc(OC)c2)cc1` gave OTUD3 block inactive and USP28 inh 44.
For Cc1nnc(-c2cccnc2N2CCN(C(=O)c3ccc(C)s3)CC2)o1 the results were OTUD3 block inactive and USP28 inh inactive.
Screening CCn1c(CN2CCOCC2)nnc1SCC(=O)c1ccc(F)cc1 returned OTUD3 block inactive and USP28 inh inactive.
Screening O=S(=O)(Nc1cccc(-c2nnc(-c3ccccc3)o2)c1)c1ccccc1 returned OTUD3 block inactive and USP28 inh inactive.
`Cc1noc(C)c1CCn1ccc2ccn(Cc3cccnc3)c2c1=O` gave OTUD3 block inactive and USP28 inh inactive.
